Measured values: PMC7862700, “An all-to-all approach to the identification of sequence-specific readers for epigenetic DNA modifications on cytosine”

Key:
Test in all cases: DAPPL (digital affinity profiling via proximity ligation, sequencing); 10 mM Tris-HCl pH 7.5, 50 mM NaCl, 1 mM DTT, 4% glycerol, room temperature, 30 min; GST-TFs on glutathione beads, 16-mer random dsDNA library, 0.1% formaldehyde crosslink after washing; high values mean tight binding
FEV = molecular target: T1, FEV (Homo sapiens, UniProt Q99581 1-238); conditions: protein: recombinant; tags: N-terminal GST; dsDNA, one strand shown
T1 sequence: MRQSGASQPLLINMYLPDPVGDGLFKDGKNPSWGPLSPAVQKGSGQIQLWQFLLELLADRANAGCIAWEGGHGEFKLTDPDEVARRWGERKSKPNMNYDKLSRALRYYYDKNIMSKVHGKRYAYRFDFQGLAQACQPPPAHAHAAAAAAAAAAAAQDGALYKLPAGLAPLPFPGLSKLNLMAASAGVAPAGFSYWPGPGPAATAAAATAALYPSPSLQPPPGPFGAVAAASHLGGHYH
Summary of the method: (§1)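 The binding signal reported is, for every hexamer, its read frequency for a factor over its read frequency for the tag-only sample. Reads came from pools of yeast-expressed, GST-fused human transcription factors on glutathione beads, barcoded with DNA and mixed with that sample, which were incubated with 200 nmole of a random double-stranded 16-mer DNA library in Tris/NaCl/DTT/glycerol buffer at room temperature for 30 min. After washing, the pools were crosslinked with 0.1% formaldehyde, proximity-ligated with BsaI/T4 ligase for 1 h at 37 °C, PCR-amplified and sequenced on an Illumina NextSeq500.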

ETV5 = ETV5 (Homo sapiens, UniProt P41161 1-510); conditions: protein: recombinant; tags: N-terminal GST; dsDNA, one strand shown
Summary of the method: as §1

HSF1 = HSF1 (Homo sapiens, UniProt Q00613 1-529); conditions: protein: recombinant; tags: N-terminal GST; chain copies: 3; dsDNA, one strand shown
Summary of the method: as §1

SPIC = molecular target: T2, SPIC (Homo sapiens, UniProt Q8N5J4 1-248); conditions: protein: recombinant; tags: N-terminal GST; dsDNA, one strand shown
T2 sequence: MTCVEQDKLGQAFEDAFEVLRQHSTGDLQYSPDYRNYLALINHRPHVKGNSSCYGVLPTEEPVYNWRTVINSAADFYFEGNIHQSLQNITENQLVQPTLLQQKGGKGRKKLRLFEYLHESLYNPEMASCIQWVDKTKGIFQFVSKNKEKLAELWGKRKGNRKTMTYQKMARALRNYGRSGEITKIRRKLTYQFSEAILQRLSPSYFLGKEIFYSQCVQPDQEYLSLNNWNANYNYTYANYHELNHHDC
Summary of the method: as §1

ELF4 = ELF4 (Homo sapiens, UniProt Q99607 1-663); conditions: protein: recombinant; tags: N-terminal GST; dsDNA, one strand shown
Summary of the method: as §1

ETV2 = molecular target: T3, ETV2 (Homo sapiens, UniProt O00321 1-342); conditions: protein: recombinant; tags: N-terminal GST; dsDNA, one strand shown
T3 sequence: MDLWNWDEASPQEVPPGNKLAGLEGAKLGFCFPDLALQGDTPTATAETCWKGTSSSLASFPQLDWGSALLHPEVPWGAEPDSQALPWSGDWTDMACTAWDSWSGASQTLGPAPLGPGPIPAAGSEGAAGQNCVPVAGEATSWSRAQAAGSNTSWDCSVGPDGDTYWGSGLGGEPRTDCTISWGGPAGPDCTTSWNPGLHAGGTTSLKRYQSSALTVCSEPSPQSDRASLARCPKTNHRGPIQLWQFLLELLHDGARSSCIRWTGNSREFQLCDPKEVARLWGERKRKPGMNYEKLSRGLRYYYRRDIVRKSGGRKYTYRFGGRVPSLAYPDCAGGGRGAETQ
Summary of the method: as §1

ELF3 = molecular target: T4, ELF3 (Homo sapiens, UniProt P78545 1-371); conditions: protein: recombinant; tags: N-terminal GST; dsDNA, one strand shown
T4 sequence: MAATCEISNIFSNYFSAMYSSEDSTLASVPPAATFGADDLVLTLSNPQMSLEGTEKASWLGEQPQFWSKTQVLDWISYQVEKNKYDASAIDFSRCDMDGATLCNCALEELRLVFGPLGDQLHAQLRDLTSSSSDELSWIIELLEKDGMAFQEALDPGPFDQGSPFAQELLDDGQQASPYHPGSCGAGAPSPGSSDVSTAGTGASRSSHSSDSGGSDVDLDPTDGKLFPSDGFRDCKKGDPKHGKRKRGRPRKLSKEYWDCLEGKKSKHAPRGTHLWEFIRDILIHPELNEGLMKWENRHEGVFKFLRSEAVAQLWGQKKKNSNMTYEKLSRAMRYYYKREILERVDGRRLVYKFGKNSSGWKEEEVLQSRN
Summary of the method: as §1

ETV1 = ETV1 (Homo sapiens, UniProt P50549 1-477); conditions: protein: recombinant; tags: N-terminal GST; dsDNA, one strand shown
Summary of the method: as §1

ERF = molecular target: T5, ERF (Homo sapiens, UniProt P50548 1-548); conditions: protein: recombinant; tags: N-terminal GST; dsDNA, one strand shown
T5 sequence: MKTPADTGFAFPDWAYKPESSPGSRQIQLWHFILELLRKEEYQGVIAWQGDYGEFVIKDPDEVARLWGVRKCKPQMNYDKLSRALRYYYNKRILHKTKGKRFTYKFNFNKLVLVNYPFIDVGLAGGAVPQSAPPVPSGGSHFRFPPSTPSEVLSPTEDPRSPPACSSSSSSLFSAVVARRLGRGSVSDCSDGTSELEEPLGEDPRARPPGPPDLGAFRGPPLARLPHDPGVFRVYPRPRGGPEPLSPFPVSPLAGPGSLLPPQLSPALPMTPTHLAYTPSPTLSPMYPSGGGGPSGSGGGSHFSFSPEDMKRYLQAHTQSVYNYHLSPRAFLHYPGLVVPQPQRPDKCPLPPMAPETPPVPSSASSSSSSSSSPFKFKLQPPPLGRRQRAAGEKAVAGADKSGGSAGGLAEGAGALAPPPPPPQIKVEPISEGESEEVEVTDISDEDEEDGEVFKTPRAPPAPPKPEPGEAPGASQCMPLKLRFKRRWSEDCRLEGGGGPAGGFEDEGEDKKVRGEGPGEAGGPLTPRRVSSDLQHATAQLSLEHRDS
Summary of the method: as §1

ETV3L = molecular target: T6, ETV3L (Homo sapiens, UniProt Q6ZN32 1-361); conditions: protein: recombinant; tags: N-terminal GST; dsDNA, one strand shown
T6 sequence: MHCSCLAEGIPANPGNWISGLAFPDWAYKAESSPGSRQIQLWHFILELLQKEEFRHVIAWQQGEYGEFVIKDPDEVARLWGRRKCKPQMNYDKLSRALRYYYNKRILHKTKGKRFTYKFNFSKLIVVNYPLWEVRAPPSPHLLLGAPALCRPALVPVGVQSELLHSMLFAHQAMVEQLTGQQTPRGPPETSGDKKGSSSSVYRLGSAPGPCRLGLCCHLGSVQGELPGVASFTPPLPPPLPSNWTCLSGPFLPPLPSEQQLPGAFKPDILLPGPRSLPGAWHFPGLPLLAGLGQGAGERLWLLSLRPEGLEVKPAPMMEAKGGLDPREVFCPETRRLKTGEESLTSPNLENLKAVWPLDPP
Summary of the method: as §1

ETS2 = molecular target: T7, ETS2 (Homo sapiens, UniProt P15036 1-469); conditions: protein: recombinant; tags: N-terminal GST; dsDNA, one strand shown
T7 sequence: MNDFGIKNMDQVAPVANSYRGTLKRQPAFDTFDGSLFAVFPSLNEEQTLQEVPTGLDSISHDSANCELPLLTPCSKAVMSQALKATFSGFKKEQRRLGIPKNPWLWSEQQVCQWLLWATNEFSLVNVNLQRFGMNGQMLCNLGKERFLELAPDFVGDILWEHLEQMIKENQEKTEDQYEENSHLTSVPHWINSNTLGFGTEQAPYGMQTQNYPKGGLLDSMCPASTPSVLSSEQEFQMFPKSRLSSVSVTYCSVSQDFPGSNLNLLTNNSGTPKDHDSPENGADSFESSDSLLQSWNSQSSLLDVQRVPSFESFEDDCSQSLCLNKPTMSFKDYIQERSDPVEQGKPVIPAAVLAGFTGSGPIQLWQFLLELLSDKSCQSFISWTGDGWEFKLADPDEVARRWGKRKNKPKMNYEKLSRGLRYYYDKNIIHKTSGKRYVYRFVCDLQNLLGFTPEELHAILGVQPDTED
Summary of the method: as §1

SPDEF = molecular target: T8, SPDEF (Homo sapiens, UniProt O95238 1-335); conditions: protein: recombinant; tags: N-terminal GST; dsDNA, one strand shown
T8 sequence: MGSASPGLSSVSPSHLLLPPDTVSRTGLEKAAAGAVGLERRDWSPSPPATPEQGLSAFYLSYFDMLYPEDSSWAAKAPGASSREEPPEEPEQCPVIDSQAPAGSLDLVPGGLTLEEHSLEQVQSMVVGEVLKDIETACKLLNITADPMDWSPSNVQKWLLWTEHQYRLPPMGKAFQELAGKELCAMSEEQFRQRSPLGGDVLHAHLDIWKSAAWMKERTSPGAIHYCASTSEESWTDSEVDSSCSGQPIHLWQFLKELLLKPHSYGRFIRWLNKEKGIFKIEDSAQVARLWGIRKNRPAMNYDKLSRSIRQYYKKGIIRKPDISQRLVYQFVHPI
Summary of the method: as §1

ETV7 = molecular target: T9, ETV7 (Homo sapiens, UniProt Q9Y603 1-341); conditions: protein: recombinant; tags: N-terminal GST; dsDNA, one strand shown
T9 sequence: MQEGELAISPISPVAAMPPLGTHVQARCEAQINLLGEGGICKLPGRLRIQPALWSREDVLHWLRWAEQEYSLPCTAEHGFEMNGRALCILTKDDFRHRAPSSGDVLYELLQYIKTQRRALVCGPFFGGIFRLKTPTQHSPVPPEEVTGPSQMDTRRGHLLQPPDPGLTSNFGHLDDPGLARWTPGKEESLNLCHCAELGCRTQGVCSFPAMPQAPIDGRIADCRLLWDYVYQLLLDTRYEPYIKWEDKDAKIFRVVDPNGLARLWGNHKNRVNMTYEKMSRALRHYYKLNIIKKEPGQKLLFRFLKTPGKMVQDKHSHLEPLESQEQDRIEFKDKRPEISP
Summary of the method: as §1

ELF5 = molecular target: T10, ELF5 (Homo sapiens, UniProt Q9UKW6-2 1-255); conditions: protein: recombinant; tags: N-terminal GST; dsDNA, one strand shown
T10 sequence: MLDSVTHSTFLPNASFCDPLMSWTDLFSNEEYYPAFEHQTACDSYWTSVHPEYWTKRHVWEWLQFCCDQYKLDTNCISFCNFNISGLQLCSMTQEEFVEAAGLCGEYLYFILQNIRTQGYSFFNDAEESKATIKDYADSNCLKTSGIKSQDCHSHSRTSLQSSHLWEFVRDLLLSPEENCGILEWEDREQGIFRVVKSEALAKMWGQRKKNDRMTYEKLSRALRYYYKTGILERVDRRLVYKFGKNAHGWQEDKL
Summary of the method: as §1

ETV3 = molecular target: T11, ETV3 (Homo sapiens, UniProt P41162-2 1-143); conditions: protein: recombinant; tags: N-terminal GST; dsDNA, one strand shown
T11 sequence: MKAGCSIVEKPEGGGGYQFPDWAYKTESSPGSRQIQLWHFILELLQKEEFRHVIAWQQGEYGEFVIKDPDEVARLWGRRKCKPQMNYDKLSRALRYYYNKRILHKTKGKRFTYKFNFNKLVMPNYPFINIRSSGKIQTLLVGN
Summary of the method: as §1

ETV6 = ETV6 (Homo sapiens, UniProt P41212 1-452); conditions: protein: recombinant; tags: N-terminal GST; dsDNA, one strand shown
Summary of the method: as §1

CRX = CRX (Homo sapiens, UniProt O43186 1-299); conditions: protein: recombinant; tags: N-terminal GST; dsDNA, one strand shown
Summary of the method: as §1

Sequence of ETV1 (P50549 whole entry): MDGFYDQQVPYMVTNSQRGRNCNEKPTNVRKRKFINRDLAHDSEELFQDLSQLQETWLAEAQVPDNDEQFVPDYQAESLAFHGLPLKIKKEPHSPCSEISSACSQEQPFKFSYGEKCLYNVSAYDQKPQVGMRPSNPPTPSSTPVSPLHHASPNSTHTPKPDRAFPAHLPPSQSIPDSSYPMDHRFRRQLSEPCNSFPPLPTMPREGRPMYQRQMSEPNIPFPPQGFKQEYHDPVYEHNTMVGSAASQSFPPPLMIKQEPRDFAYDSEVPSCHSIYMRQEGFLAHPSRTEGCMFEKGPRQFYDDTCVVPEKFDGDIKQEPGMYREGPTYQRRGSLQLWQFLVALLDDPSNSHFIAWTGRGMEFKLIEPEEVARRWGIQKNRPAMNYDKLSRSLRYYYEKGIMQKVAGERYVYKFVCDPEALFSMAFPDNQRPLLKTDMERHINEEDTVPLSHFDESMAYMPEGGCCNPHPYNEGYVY
Sequence of ETV5 (P41161 whole entry): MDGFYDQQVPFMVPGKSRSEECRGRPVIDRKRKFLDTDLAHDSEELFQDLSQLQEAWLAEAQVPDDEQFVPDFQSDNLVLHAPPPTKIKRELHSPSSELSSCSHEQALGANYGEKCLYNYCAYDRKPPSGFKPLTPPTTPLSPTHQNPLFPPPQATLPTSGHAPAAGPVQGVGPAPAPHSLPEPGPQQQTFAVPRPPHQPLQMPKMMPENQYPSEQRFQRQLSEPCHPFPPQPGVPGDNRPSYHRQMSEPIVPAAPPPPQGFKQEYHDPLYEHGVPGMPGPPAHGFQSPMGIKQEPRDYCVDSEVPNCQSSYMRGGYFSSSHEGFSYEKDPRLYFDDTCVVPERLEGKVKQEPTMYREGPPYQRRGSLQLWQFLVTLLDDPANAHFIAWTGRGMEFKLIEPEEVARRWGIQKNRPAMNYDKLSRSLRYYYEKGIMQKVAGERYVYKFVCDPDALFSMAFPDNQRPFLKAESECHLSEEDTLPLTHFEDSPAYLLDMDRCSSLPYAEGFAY
Sequence of HSF1 (Q00613 whole entry): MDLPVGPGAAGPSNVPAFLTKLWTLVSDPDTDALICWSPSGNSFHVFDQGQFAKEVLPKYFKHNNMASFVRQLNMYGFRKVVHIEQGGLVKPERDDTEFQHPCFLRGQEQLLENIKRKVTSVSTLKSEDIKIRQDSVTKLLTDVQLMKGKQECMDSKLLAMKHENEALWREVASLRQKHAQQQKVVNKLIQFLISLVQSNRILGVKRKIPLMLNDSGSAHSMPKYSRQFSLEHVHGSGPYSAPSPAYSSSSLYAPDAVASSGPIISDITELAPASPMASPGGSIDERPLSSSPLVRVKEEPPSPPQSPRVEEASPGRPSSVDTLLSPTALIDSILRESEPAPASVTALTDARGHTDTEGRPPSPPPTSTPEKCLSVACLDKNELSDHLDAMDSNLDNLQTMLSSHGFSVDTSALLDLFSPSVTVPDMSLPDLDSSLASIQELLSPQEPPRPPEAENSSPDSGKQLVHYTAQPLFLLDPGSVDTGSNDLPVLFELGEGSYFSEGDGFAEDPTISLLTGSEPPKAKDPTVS
Sequence of ELF4 (Q99607 whole entry): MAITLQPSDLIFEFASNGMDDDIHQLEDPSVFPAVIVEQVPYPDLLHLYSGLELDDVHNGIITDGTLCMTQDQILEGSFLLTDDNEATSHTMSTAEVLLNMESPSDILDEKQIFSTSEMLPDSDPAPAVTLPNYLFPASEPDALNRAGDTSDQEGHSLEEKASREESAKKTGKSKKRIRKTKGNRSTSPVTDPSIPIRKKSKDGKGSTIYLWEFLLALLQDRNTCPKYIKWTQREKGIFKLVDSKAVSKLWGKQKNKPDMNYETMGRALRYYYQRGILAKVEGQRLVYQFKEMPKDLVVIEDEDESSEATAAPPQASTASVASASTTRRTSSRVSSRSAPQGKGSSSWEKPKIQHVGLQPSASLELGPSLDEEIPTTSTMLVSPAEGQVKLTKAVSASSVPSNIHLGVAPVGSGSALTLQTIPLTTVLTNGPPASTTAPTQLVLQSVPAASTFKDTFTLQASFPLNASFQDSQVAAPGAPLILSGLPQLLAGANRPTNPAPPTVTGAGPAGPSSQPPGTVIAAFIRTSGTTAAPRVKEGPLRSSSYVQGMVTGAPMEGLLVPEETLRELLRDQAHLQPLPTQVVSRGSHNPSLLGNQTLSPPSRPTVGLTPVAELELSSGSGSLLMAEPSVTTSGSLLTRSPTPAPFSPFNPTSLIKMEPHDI
Sequence of ETV6 (P41212 whole entry): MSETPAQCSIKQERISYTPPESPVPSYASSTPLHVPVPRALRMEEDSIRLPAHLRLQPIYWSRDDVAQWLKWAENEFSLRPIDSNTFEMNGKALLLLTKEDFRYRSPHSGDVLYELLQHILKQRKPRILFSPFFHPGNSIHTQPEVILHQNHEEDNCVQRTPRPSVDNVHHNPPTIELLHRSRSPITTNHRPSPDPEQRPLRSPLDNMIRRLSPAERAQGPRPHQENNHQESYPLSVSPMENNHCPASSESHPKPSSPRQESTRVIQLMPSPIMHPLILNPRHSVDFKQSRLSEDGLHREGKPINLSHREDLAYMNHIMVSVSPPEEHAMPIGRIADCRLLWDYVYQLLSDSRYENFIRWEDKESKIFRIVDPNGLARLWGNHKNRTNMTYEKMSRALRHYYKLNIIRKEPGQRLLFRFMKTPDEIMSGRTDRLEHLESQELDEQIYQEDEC
Sequence of CRX (O43186 whole entry): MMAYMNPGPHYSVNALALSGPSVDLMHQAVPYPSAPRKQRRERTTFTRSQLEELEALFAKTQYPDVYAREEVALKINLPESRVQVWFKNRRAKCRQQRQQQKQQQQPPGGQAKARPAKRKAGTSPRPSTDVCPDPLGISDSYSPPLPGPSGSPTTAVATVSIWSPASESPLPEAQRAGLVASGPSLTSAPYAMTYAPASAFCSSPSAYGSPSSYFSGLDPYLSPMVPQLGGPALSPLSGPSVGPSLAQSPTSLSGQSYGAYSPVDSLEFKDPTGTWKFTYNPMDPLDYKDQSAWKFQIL

GCTCTG
binding signal (FEV): 1.25 fold enrichment (6-mer frequency, TF over GST control)
binding signal (ETV5): 1.15 fold enrichment (6-mer frequency, TF over GST control)
binding signal (HSF1): 1.08 fold enrichment (6-mer frequency, TF over GST control)
binding signal (SPIC): 1.18 fold enrichment (6-mer frequency, TF over GST control)
binding signal (ELF4): 1.17 fold enrichment (6-mer frequency, TF over GST control)
binding signal (ETV2): 1 fold enrichment (6-mer frequency, TF over GST control)
binding signal (ELF3): 1.04 fold enrichment (6-mer frequency, TF over GST control)
binding signal (ETV1): 1.28 fold enrichment (6-mer frequency, TF over GST control)
binding signal (ERF): 1.03 fold enrichment (6-mer frequency, TF over GST control)
binding signal (ETV3L): 1.23 fold enrichment (6-mer frequency, TF over GST control)
binding signal (ETS2): 1.12 fold enrichment (6-mer frequency, TF over GST control)
binding signal (SPDEF): 1.06 fold enrichment (6-mer frequency, TF over GST control)
binding signal (ETV7): 1.17 fold enrichment (6-mer frequency, TF over GST control)
binding signal (ELF5): 1.02 fold enrichment (6-mer frequency, TF over GST control)
binding signal (ETV3): 1.17 fold enrichment (6-mer frequency, TF over GST control)
binding signal (ETV6): 1.17 fold enrichment (6-mer frequency, TF over GST control)

TAGCAG
binding signal (FEV): 1.03 fold enrichment (6-mer frequency, TF over GST control)
binding signal (ETV5): 1.04 fold enrichment (6-mer frequency, TF over GST control)
binding signal (HSF1): 1.12 fold enrichment (6-mer frequency, TF over GST control)
binding signal (SPIC): 1.04 fold enrichment (6-mer frequency, TF over GST control)
binding signal (ELF4): 1.05 fold enrichment (6-mer frequency, TF over GST control)
binding signal (ETV2): 1.06 fold enrichment (6-mer frequency, TF over GST control)
binding signal (CRX): 1.23 fold enrichment (6-mer frequency, TF over GST control)
binding signal (ETV1): 1.02 fold enrichment (6-mer frequency, TF over GST control)
binding signal (ERF): 1.11 fold enrichment (6-mer frequency, TF over GST control)
binding signal (ETV3L): 1.07 fold enrichment (6-mer frequency, TF over GST control)
binding signal (ETS2): 1.02 fold enrichment (6-mer frequency, TF over GST control)
binding signal (ETV7): 1.07 fold enrichment (6-mer frequency, TF over GST control)
binding signal (ELF5): 1.05 fold enrichment (6-mer frequency, TF over GST control)
